Screens: PubChem BioAssay, several laboratories
Only some compounds are listed: those with a hit (about 1.4% of all), similar ones and a draw of the others.
E coli Lon inh: inhibitors of E. coli Lon protease; purified E. coli Lon protease, fluorescence polarization; hit rate 0.42% among 360,000; inhibition, % at 7.94 µM; in the data active = inhibition above about 13%, passing the limit was not always enough
Target sequence (P0A9M0 whole entry, looked up): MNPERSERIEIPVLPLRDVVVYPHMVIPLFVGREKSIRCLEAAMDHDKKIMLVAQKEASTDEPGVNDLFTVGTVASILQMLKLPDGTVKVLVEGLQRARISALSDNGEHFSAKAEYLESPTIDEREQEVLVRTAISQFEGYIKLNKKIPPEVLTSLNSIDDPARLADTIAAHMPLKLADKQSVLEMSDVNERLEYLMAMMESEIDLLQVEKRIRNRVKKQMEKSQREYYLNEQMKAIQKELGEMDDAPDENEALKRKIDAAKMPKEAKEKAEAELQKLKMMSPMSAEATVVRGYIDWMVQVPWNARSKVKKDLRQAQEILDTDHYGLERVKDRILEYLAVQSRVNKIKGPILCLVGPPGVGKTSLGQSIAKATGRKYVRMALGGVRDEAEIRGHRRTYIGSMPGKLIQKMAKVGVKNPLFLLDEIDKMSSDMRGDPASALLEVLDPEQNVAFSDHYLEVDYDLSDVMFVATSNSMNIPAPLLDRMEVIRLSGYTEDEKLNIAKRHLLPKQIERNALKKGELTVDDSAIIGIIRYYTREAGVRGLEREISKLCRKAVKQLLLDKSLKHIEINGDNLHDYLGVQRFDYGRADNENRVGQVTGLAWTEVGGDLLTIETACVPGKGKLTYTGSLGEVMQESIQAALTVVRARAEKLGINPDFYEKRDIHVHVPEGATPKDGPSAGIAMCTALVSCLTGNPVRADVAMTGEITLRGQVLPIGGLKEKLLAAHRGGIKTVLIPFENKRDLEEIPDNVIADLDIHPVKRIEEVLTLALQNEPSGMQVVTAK
GLD-1 RNA inh: GLD-1-TGE RNA interaction inhibition (C. elegans) | Q17339 | purified GLD-1 + fluorescein TGE RNA, fluorescence polarization | inhibition, % at 5.96 µM | hit rate 0.44% among 320,000 | AID 2280;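 active = percent inhibition above a per-plate cutoff, the plate mean of test compounds plus 3 SD, cut at about 30% in these data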
MCL1-BIM inh: disrupts human MCL1 binding to BIM-BH3 peptide; Q07820; GST-MCL1 / FITC-Bim-BH3 fluorescence polarization; inhibition, % at 10.9 µM; hit rate 0.68% among 320,000;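 active = inhibition above the mean inhibition of all tested compounds plus 3 SD, set per campaign, cut at about 40% in these data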;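 note: higher means more loss of mP so more displacement of Bim peptide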
MEX-5 binding: C. elegans MEX-5 TCR-2 RNA binding activity. MEX-5/FITC-TCR2 RNA binding, fluorescence polarization; stronger effect = lower value. hit rate 0.38% among 300,000. activity score (negative = inhibition of binding), % at 10 µM;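 active = inhibition past about -25% in most replicates, and total fluorescence under double the plate's negative control median, limit read from the data; inconclusive = replicates evenly split on the limit, or fluorescence at least double controls; inactive = too little inhibition in most replicates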
Bcl-xL primary: inhibitors of human Bcl-xL. GST-Bcl-xL / FITC-Bim BH3 peptide fluorescence polarization. inhibition, % at 10.9 µM. hit rate 0.7% among 320,000. AID 2129;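 active = inhibition above the mean of all tested compounds plus 3 SD, cutoff set per campaign, cut at about 30% in these data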;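 note: inhibitors lower millipolarization by displacing the labeled peptide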
BCLXL inh confirm: counter-screen for MCL1 inhibitors: confirmation of human Bcl-xL inhibitors; GST-Bcl-xL / FITC-Bim BH3 peptide FP binding; inhibition, % at 10.9 µM; hit rate 54% among 1,700; shares compounds with MCL1-BIM inh; AID 2166;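 active = inhibition above a cutoff equal to the mean inhibition of all tested compounds plus 3 SD, cut at about 30% in these data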
MCL1 inh confirm: confirmation of human MCL1 and BIM-BH3 interaction inhibitors. hit rate 61% among 1,700. shares compounds with MCL1-BIM inh. GST-MCL1 / FITC-Bim-BH3 fluorescence polarization. inhibition, % at 10.9 µM;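 active = inhibition above the average of all tested compounds plus 3 SD, cut at about 40% in these data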
Numbers stand for hits; - = inactive; ? = inconclusive; . = not tested or not shown; + = active, no number.

SMILES	E coli Lon inh	GLD-1 RNA inh	MCL1-BIM inh	MEX-5 binding	Bcl-xL primary	BCLXL inh confirm	MCL1 inh confirm
Cc1ccc(NC(=S)Nc2ccc3nc(-c4ccccn4)c(-c4ccccn4)nc3c2)cc1C	119.8	103.1	150.6	.	121.7	61.1	62.0
Cc1ccc(CNS(=O)(=O)c2c(C(=O)N3CCCCC3)c(C)n(C)c2C)o1	-	-	-	-	-	.	.
Cn1c(C(=O)N2CCOCC2)cc2c(=O)n3ccccc3nc21	-	-	-	-	-	.	.
O=C(O)c1ccccc1/C=N/NC(=O)c1cc(-c2ccco2)nc2ccccc12	-	-	64.3	-	-	41.5	90.6
CCn1c(SCC(=O)NCCOC)nc2sc(C)c(C)c2c1=O	.	.	.	-	.	.	.
CC(c1nc2ccccc2c(=O)[nH]1)N(C)c1ccc2ccccc2c1 (configuration not stated)	-	77.8	86.5	-	74.2	-	-
CCCC1=[N+](CC)CCn2c(C)ccc21	-	-	-	-	-	.	.
O=C(O)C1Sc2[nH]c(=O)sc2C2c3ccc(O)cc3OC(=O)C12 (configuration not stated)	-	73	82	?	67	46	49
CC(=O)Nc1ccc(NC(=O)C(C)OC(=O)/C(C#N)=C/c2ccc(N(C)C)cc2)cc1 (configuration not stated)	-	136	+	-26	+	165	191
O=C(N/N=C/c1ccc(OCC(=O)N2CCOCC2)cc1)c1ccccc1Cl	-	-	-	-	-	.	.
O=C(CCc1ccccc1)Oc1ccccc1[N+](=O)[O-]	.	-	73.2	-	-	-	-
Cc1ccc(S(=O)(=O)N(C)C)cc1NC(=O)C(C)OC(=O)C1CCCC1 (configuration not stated)	-	-	-	-	-	.	.
O=C1C=C(NC(=O)Nc2ccc(Cl)c(Cl)c2)CCC1	-	-	-	-	-	.	.
Cc1ccc(-c2cc(C(=O)Nc3ccccn3)c3ccccc3n2)o1	-	-	47	-	-	32	69
CCN(CC)c1ncnc2c1cnn2Cc1ccc(C)cc1	-	-	45	-	-	-	-
CC1CC(=O)Nc2ccccc2N1C(=O)CSc1ccc2ccccc2n1 (configuration not stated)	-	-	.	.	.	.	.
N#Cc1ccsc1NC(=O)C1CCCN1S(=O)(=O)c1cccs1 (configuration not stated)	-	-	-	-	-	.	.
CSc1ccccc1-c1nnc(-c2ccc(Cl)c(Cl)c2)o1	-	-	43	-	-	-	-
COc1cccc(/C=C/C(=O)OCC(=O)c2ccc(Br)cc2)c1	-	.	.	.	.	.	.
CCCOc1ccc(/C(CC)=N/NC(=O)C2(C)CC2(Br)Br)cc1 (configuration not stated)	-	112.4	111.9	-	96.8	-	-
CC1CC(C)CN(C(=O)COC(=O)c2ccc3c(c2)OCO3)C1 (configuration not stated)	-	-	46	.	-	-	-
CC1(C)c2ccccc2N(CC(N)=O)C12C=Cc1ccccc1O2 (configuration not stated)	-	-	-	-	-	.	.
Cc1ccc([C@@H]2C3COCC=C3C(C#N)=C(N)C2(C#N)C#N)o1 (some centres not stated)	69	78	105	-	96	71	74
O=S(=O)(c1cccs1)N1CN(Cc2ccco2)c2nc3ccccc3nc21	-	140	172	-	156	-	-
CCCCn1c(N)c(N(CC(C)C)C(=O)CSCC(=O)Nc2ccc(OC)cc2)c(=O)[nH]c1=O	-	-	-	-	-	.	.
SMILES	E coli Lon inh	GLD-1 RNA inh	MCL1-BIM inh	MEX-5 binding	Bcl-xL primary	BCLXL inh confirm	MCL1 inh confirm
COc1cccc2c(N/N=C/c3ccc(O)c(O)c3)cc(C)nc12	-	-	40.6	-	-	51.3	73.3
CCC1CCCCN1C(=O)Nc1cc(Cl)ccc1OC (configuration not stated)	-	-	-	-	-	.	.
Cc1cccc(NC(=O)C2CCN(S(=O)(=O)c3c(C)noc3C)CC2)c1	-	-	-	-	-	.	.
O=C(O)/C(=C\c1ccc(Cl)c([N+](=O)[O-])c1)c1ccc(S(=O)(=O)N2CCCC2)s1	-	-	43.2	.	-	-	49.4
Cc1ccc2nc3c(cc(C(=O)NCC4CCCO4)c(=N)n3CCCOC(C)C)c(=O)n2c1 (configuration not stated)	-	-	-	.	-	.	.
O=C1/C(=C/c2ccco2)SC(=S)N1C1CCS(=O)(=O)C1 (configuration not stated)	-	-	67	-	-	-	-
O=C(O)c1ccccc1-c1ccc(/C=c2\sc3nc4cc(Br)cnc4n3c2=O)o1	-	-	59.5	-	38.2	-	-
CCN(CC)c1ccc(/C=C/C(=O)c2ccc(Br)cc2)cc1	-	76	61	-51	58	62	63
COc1ccc(NC(=O)c2ccc(-c3nn(C)c(=O)c4ccccc34)cc2)cc1	-	-	45	-	-	-	-
CC(C)C[C@H](NC(=O)C1CC(=O)N(c2ccc3c(c2)OCO3)C1)C(=O)NC1CCCC1 (some centres not stated)	-	38	56	-	56	49	59
CC(Cc1ccccc1)N1C(=O)c2cccc([N+](=O)[O-])c2C1=O (configuration not stated)	-	180	169	-	146	-	-
O=C(NCCN1CCN(c2cccc(Cl)c2)CC1)c1ccc(CSc2nc3ccncc3[nH]2)cc1	-	-	-	-	-	.	.
CCCS(=O)(=O)NC(=O)C1(C)CCCN(C(=O)CSc2ccccc2)C1 (configuration not stated)	-	.	.	.	.	.	.
Cc1ccc(/C=c2\sc3nc(-c4ccco4)nn3c2=O)o1	-	-	58	-	-	45	72
Cc1ccc2c(c1C)NC(C(=O)O)C1CC=CC21 (configuration not stated)	-	-	76	-	48	47	89
COc1cc(/C=C2\SC(=S)N(c3cccnc3)C2=O)ccc1O	-	-	60	-	-	-	44
COC(=O)c1cc(O)cc(OC)c1Oc1cc(C)cc(O)c1C(=O)O	-	-	73	.	-	-	76
O=C1c2cccc3c([N+](=O)[O-])ccc(c23)C(=O)N1c1ccc(Cl)cn1	65	103	139	-	120	82	105
NC(=O)c1nsc(C(=O)N(c2ccccc2)C(C(=O)NC2CCCC2)c2cccs2)c1N (configuration not stated)	-	-	-	-	-	.	.
Nc1ncnc2oc(-c3ccco3)c(-c3ccco3)c12	-	-	95	-	36	40	93
OC1CCCN(Cc2ccc3ccc4cccc5ccc2c3c45)C1 (configuration not stated)	-	-	-	-	-	.	.
Cc1ccc(C)c(NCC(=O)c2ccc(Cl)cc2)c1	-	-	-	-	-	.	.
CC1(c2ccc3noc(-c4ccccc4)c3c2)OCCO1	-	-	-	-	-	.	.
CCn1c(C2CCN(S(=O)(=O)c3ccc(OC)cc3)CC2)n[nH]c1=S	-	-	-	-	-	.	.
